# Screening results deposited in PubChem by National Center for Advancing Translational Sciences (NCATS).
# This is a sample that favours compounds with a hit; in the whole collection about 8.1% have one here.
# KB-V1 cytotox: KB-V1 MDR subline cytotoxicity. Potency, µM (highest dose often 46.1 µM), hits mostly cytotoxic. 400,000 compounds, 3.4% hits. KB-V1 MDR cells viability, CellTiter-Glo, 72 h; also: % is scaled to controls: 0 for no effect and ±100 for the full control effect; nearly all actives have a fitted effect of over 60% in size
#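 Potencies derive from concentration-effect curves fitted to normalized luminescence (CellTiter-Glo) of KB-V1 cells treated for 72 h at 37 degrees C in phenol-red-free DMEM containing 10% FBS.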
# SW480 rereplic: induces DNA re-replication in SW480 colon adenocarcinoma cells; SW480 DNA re-replication, Hoechst DNA content imaging, 48 h; Potency, µM (highest dose often 46.1 µM), for inactives: top-dose re-replication activation, actives largely listed as activators; 340,000 compounds, 1.8% hits; also: % of control where 0% means no effect; nearly all actives have a fitted effect of over 55% in size
#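 Compounds, transferred as 23 nL by pin tool, were incubated with cells for 48 hr; DNA content per nucleus was then quantified by Hoechst staining and fluorescence plate imaging.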
# ELG1 DNA repair: inhibitors of ELG1-dependent DNA repair in HEK293T cells | HEK293T ELG1-luciferase reporter, luminescence, 16 h; DNA damage induced by 5-fluorouridine | Potency, µM (doses to about 46.1 µM), inactives show at the top dose activity change, negative = inhibition, usual class: inhibitors | 330,000 compounds, 2.3% hits | AID 504467; also: % is scaled to controls: 0 for no effect and ±100 for the full control effect; nearly all actives have a fitted effect of over 55% in size
#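 Cells (2,000 per well) received 5-fluorouridine plus test compound or DMSO and were incubated 16 hr at 37 °C, 5% CO2. Luciferase activity was read by luminescence 30 min after ONE-Glo addition; signal suppression marked inhibition of damage-induced ELG1 function.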
# MCF10A rerep: DNA re-replication induction in MCF 10a cells; MCF 10A DNA re-replication, Hoechst nuclear intensity, 48 h; 350,000 compounds, 2.9% hits; AID 624296; Potency, µM (doses to about 46.1 µM), without a hit: top-dose activity, positive = re-replication, hits mostly activators; also: % of control where 0% means no effect; nearly all actives have a fitted effect of over 50% in size
# KB-3-1 tox: kills parental KB-3-1 adenocarcinoma cells | KB-3-1 viability, CellTiter-Glo ATP luminescence, 72 h | Potency, µM (doses to about 46.1 µM), hits mostly cytotoxic | 400,000 compounds, 1.4% hits; also: % is scaled to controls: 0 for no effect and ±100 for the full control effect; nearly all actives have a fitted effect of over 60% in size
#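 Multi-concentration cytotoxicity screen in KB-3-1 cells grown in DMEM lacking phenol red with 10% FBS. After 72 h at 37 °C with compound, ATP-dependent luminescence was recorded.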
# Active calls of the source: *; i = inactive; ? = inconclusive; . = not tested or not shown; [ ] = remark or other dose. Calls follow the shape of the dose curve; as a rule, active = well fitted curve in the direction sought with a large enough effect; inconclusive = small, poorly fitted or top-dose-only effect, or another doubt; inactive = no such curve, though single readings can be large; an effect the other way counts as inactive or inconclusive. Potency is read from the fitted curve at half-maximal effect.
SMILES,KB-V1 cytotox,SW480 rereplic,ELG1 DNA repair,MCF10A rerep,KB-3-1 tox
O=C(CCS(=O)(=O)c1cccs1)Nc1ccc(C(=O)NC2CCN(Cc3ccccc3)CC2)cc1,i,0%,-19%,17%,i
N#C/C(=C\c1ccc(-c2ccccc2[N+](=O)[O-])o1)C(=O)Nc1nc(-c2cccs2)cs1,i,32%,21µM*,?,i
O=C1CSC(=Nc2cccc(Cl)c2Cl)N1Cc1cccnc1,16µM*,-83%,-9%,0%,i
Cc1ccc(OCC(=O)Nn2c(C)nc3ccccc3c2=O)c(C(C)C)c1,18µM*,-3%,?,-1%,i
CC(Sc1nc2ccccc2n1C)C(=O)NC(c1ccccc1)c1ccccc1 (stereo not drawn),8.2µM*,?,-4%,?,i
COc1ccc(S(=O)(=O)N(C)c2ccc(C(=O)N3CCCC3)cc2)cc1,?,?,-14%,?,i
C=CCOc1ccc(/C=C\c2nc(O)c([N+](=O)[O-])c(=O)[nH]2)cc1OCC,i,-65%,-3%,-2%,i
Cc1ccc(C)c2sc(NC(=O)C3CC3)nc12,i,-4%,-6%,-3%,i
CCCCOc1ccc(-c2nnn(CC(=O)NCCc3c[nH]c4ccccc34)n2)cc1,16µM*,-1%,7%,?,i
C#CCN(Cc1ccccc1)S(=O)(=O)C=C,i,?,-28%,26µM*,?
Cc1ccc(S(=O)(=O)NCCC(=O)Nc2cccc(Cl)c2)cc1,16µM*,0.29µM*,-14%,0%,i
Cc1ccc2c(CN3CCCCC3)cc(=O)oc2c1C,i,-5%,?,?,i
C=CCn1c(SCC(=O)NCC2CCCO2)nc2c([nH]c3ccccc32)c1=O (stereo not drawn),i,-11%,4.1µM*,?,i
CCOC(=O)C1=C(O)C(=O)NC(c2ccccc2)=C(OCC)C1,i,?,15%,-3%,?
O=C(CCNC(=O)Cn1ccc2ccccc2c1=O)NCCCN1CCN(c2ccccc2F)CC1,i,1%,-2%,-5%,i
O=C(CN1CCN(Cc2ccccc2)CC1)N1CCCc2c1c(=O)oc1ccc(O)cc21,15µM*,26%,-19%,21µM*,?
CCCNC(=O)c1ccccc1NC(=O)c1ccccc1N(C)S(=O)(=O)c1ccc(C)cc1,?,?,23µM*,?,18µM*
Cc1cc[n+](C(C)C(=O)c2ccc(-c3ccccc3)cc2)cc1 (stereo not drawn),i,17%,2.1µM*,2%[9.22 µM],?
CCOc1cc(CN2CCSCC2)ccc1O,i,-13%,0%,0%,i
CC(=O)Nc1ccc(S(=O)(=O)N2CCCC2)cc1,i,-9%,7%,-1%,i
COc1ccc(NC(=O)Nc2cc(NC(=O)Nc3ccc(OC)cc3)c(C)nc2C)cc1,?,-7%,7%,-4%,i
Cn1nc(-c2ccccc2)c(CSc2ccccc2Cl)c1Cl,12µM*,5.8µM*,-23%,7.3µM*,?
COc1cc(NC(=O)c2ccccc2C)c(OC)cc1NC(=O)CN1CCOCC1,?,3%,-25%,?,i
CCOC(=O)c1cc(OCc2csc(-c3ccccc3)n2)cc(C(=O)OCC)c1,i,.,.,.,i
CC(=O)C1=C(c2ccc(Br)cc2)C(=O)c2ccccc2C1=O,7.3µM*,8.2µM*,3.7µM*,7.3µM*,?
SMILES,KB-V1 cytotox,SW480 rereplic,ELG1 DNA repair,MCF10A rerep,KB-3-1 tox
O=C(COc1ccc(Br)cc1)N/N=C1/SCC(=O)N1Cc1ccco1,?,?,-1%,14%,i
O=C(CSc1ccc(-c2nc3ccccc3[nH]2)cn1)N1CCN(C(=O)c2ccco2)CC1,i,-17%,16µM*,-1%,i
COc1ccc(-c2cc(C(=O)N3CCCCCC3)c3ccccc3n2)cc1OC,i,.,.,.,i
C=CCCC1(C)C(=O)N(c2ccccc2)c2ccccc21 (stereo not drawn),?,18µM*,?,?,?
CCN(CC)C(=O)CSc1nc(N)c(C#N)c(-c2cccs2)c1C#N,?,8%,?,18%,i
COc1cc2nc(CC(C)C)n(NC(=O)c3ccccc3Br)c(=O)c2cc1OC,i,0%,-25%,6.5µM*,i
CN1CCN(c2ccccc2NC(=O)c2ccc(-c3ccc(Cl)cc3Cl)o2)CC1,?,?,21µM*,?,?
Cc1ccc(NC(=O)N2CCN(Cc3nc4ccc(C)cc4o3)CC2)c(Cl)c1,i,.,.,.,i
COc1ccc([C@H]2CC(=O)C=C(c3cccc(Br)c3)C2)cc1,i,-2%,2%,?,i
N#C/C(=C\c1ccc(-c2ccc([N+](=O)[O-])cc2)o1)C(=O)Nc1nc(-c2cccs2)cs1,?,-2%,-11%,5%,i
CCCNC(=S)N1CCC(Cc2ccccc2)CC1,i,1%,2%,11%,i
CC(C)(C)c1cc(C(F)(F)F)nc(SCCCNC(=O)c2ccco2)n1,?,-5%,?,8%,i
CCC(C)c1ccccc1NC(=O)C(C)OC(=O)CN1C(=O)NC(C)(C)C1=O (stereo not drawn),?,16%,10%,-2%,i
O=C(Nc1cc(S(=O)(=O)N2CCOCC2)ccc1N1CCOCC1)c1cccc(Cl)c1,i,.,.,.,i
C=CCc1cccc(/C=N/NC(=O)CNc2ccccc2)c1O,i,13µM*,.,13%,i
Cc1ccc(NNC(=S)Nc2ccc(C(C)C)cc2)c(C)c1,i,6%,19%,7.3µM*,i
Cc1ccc2[nH]c3c(c2c1)CN(C(=O)CN1CCCCC1)CC3,i,-13%,-9%,?,i
Cc1ccc(C)c(NC2=NC3(CCCCC3)N=C(N)N2)c1,i,-5%,2%,3%,18µM*
COc1nc(C)ccc1-c1noc(-c2ccccn2)n1,12µM*,-9%,?,-4%,i
